UGM FP inh = M. tuberculosis UGM enzyme inhibitors, primary screen, biochemical, fluorescence polarization, single point; inhibition, % at 10 µM; AID 504406, 2011; purified UGM, fluorescence polarization probe displacement; 320,000 tested, 0.06% active; in the data active means inhibition above about 10%, passing the limit was not always enough
Mtb bLac sens = beta-lactam sensitization of Mtb H37Rv, H37Rv; M. tuberculosis H37Rv growth with meropenem, percent inhibition; inhibition, % at 25 µM; 330,000 tested, 0.27% active; AID 434955, 2010; call rule not given here;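 further: growth measured after seven days incubation then overnight dye step; 0% = bacteria only wells and 100% = bacteria with antibiotic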
FadD28 binding = inhibitors of FadD28 bisubstrate probe binding, primary screen, biochemical, fluorescence polarization, single point | Mycobacterium tuberculosis FadD28 fatty-acid-AMP ligase | inhibition, % at 12.5 µM | 360,000 tested, 0.22% active; in the data active means inhibition above about 8.5%, passing the limit was not always enough
RecA intein inh = Mtb RecA intein splicing inhibitors, primary screen, biochemical, fluorescence, HTS; 290,000 tested, 0.75% active; AID 2221, 2009; inhibition, % (test concentration not listed); cell-free RecA intein splicing; in the data active means inhibition above about 30%;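 further: 0% = vehicle wells and 100% = reference inhibitor control wells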
Rv3671c protease = Rv3671c serine protease inhibitors, primary screen, biochemical, fluorescence polarization, M. tuberculosis H37Rv. P9WHR9. inhibition, % at 5.96 µM. 320,000 tested, 0.048% active. AID 2606, 2010; in the data active means inhibition above about 38%;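 further: extracellular domain of Rv3671c used as enzyme; 0% = enzyme with DMSO and 100% = no enzyme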
Target sequence (P9WHR9 whole entry, looked up, the tested form may be a part): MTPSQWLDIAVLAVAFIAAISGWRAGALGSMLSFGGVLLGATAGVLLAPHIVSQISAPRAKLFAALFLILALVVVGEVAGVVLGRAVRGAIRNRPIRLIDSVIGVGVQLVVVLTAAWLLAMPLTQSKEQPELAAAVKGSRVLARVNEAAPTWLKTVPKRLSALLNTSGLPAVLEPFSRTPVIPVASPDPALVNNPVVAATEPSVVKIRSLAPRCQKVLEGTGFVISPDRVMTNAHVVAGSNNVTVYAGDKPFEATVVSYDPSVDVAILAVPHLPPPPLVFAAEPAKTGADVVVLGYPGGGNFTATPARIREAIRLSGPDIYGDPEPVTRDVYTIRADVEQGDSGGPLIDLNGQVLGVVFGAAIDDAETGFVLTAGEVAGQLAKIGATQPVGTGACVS
Mtb hypoxia rep = PubChem AID 1159583 | M. tuberculosis hypoxia-regulated fluorescent reporter, fluorescence | fluorescence inhibition, % (test concentration not listed) | 300,000 tested, 0.1% active; in the data active means fluorescence inhibition mostly above about 23%, no sharp cut-off; inactive means mostly below about 17%
Starred values were filed as active, the others as inactive; u = inconclusive; x = no result shown. Most compounds without a hit are left out; they make up all but 0.92% or so of the library.

SMILES | UGM FP inh | Mtb bLac sens | FadD28 binding | RecA intein inh | Rv3671c protease | Mtb hypoxia rep
O=[N+]([O-])c1ccc(/C=N/Nc2nc(-c3ccccc3)c3cc(Br)ccc3n2)o1 | 2.7 | 99.0 | -0.3 | 6.1 | 1.6 | x
NS(=O)(=O)c1ccc(CNC(=O)Cc2ccccc2F)cc1 | -0.1 | 5.0 | -1.5 | -10.3 | -2.1 | -0.3
O=C1c2ccccc2C(=O)c2c([N+](=O)[O-])ccc(O)c21 | 0.9 | 6.5 | -5.0 | x | 20.9 | x
CC(=O)NC1C(=O)N(CCN2CCOCC2)c2ccc(Cl)cc21 (stereo not drawn) | -1.3 | 3.5 | -1.1 | 46.2* | x | x
NS(=O)(=O)c1ccc(CNC(=O)C(Cc2ccccc2)NS(=O)(=O)c2ccccc2F)cc1 (stereo not drawn) | -4.1 | -4.0 | 16.1* | 0.6 | -0.8 | 3.1
O=C(CCCN1C(=O)/C(=C\c2ccco2)SC1=S)Nc1ccc(O)cc1C(=O)O | -0.1 | 2.5 | 39.5* | 23.7 | -23.4 | x
COc1cc(C2(c3ccc(O)c(OC)c3)C(=O)Nc3c(C)cc(Br)cc32)ccc1O | 1.0 | -4.9 | -3.2 | 42.3* | 6.0 | 9.2
CC(=O)Nc1cn(-c2ccccc2)nc1-c1ccccc1 | 1.9 | 6.2 | -3.0 | -0.2 | 0.6 | 3.0
CC(C1CC2CCC1C2)n1c(COc2ccccc2F)nnc1SCC(N)=O (stereo not drawn) | -2.8 | -2.0 | 1.3 | -0.9 | -0.3 | x
O=C1N/C(=N\S(=O)(=O)Cc2ccccc2)S/C1=C/c1cc([N+](=O)[O-])ccc1O | -4.6 | -9.4 | 15.4* | 2.1 | 8.0 | 13.2
CCN(CC)S(=O)(=O)c1ccc(N2C(=O)CC2(/C=C/c2ccccc2)C(=O)NC2CCCC2)cc1 (stereo not drawn) | -1.6 | -2.0 | -0.9 | -4.3 | 1.3 | 2.1
O=C(CNC(=O)c1cccnc1)N=Nc1c(O)[nH]c2c(Br)cc(Br)cc12 | -0.2 | -1.2 | -0.2 | 8.0 | 5.0 | x
CC(=O)C(Sc1ncnc2c1nnn2-c1ccc(F)cc1)C(=O)N(C)C (stereo not drawn) | -0.6 | 0.4 | x | 39.8* | -6.5 | 12.9
CCCOc1ccccc1OCC(=O)N1CCN(S(=O)(=O)c2ccc(Cl)cc2)CC1 | -1.6 | -7.0 | 3.6 | x | -0.8 | 32.5*
COc1ccc(Nc2oc(COc3ccccc3F)nc2C#N)cc1 | 0.9 | -3.6 | -4.8 | 40.5* | -1.8 | x
COc1ccc(CCNC(=O)CSc2nnc(CNc3ccc(Cl)cc3)o2)cc1OC | 1.1 | -1.2 | -5.1 | -0.8 | 1.1 | 3.8
O=C1C2CC=CCC2C(=O)N1c1ncn[nH]1 (stereo not drawn) | -0.1 | 2.8 | -0.9 | -1.6 | 4.9 | 7.6
CN(c1ccccc1)S(=O)(=O)c1cccc(C(=O)NC2CC(C)(C)NC(C)(C)C2)c1 | -1.1 | -8.5 | -0.9 | x | -4.9 | -7.6
NNc1ccc([N+](=O)[O-])c2[nH][nH]c(=O)c12 | x | x | 16.0* | x | x | x
COc1ccccc1NC(=O)N1CCCC1C(=O)Nc1ccc2c(c1)OCCO2 (stereo not drawn) | 0.1 | -1.0 | -0.4 | x | 7.3 | 4.3
C=C(C1=CCN(S(=O)C(C)(C)C)[C@H]1CCO)c1ccccc1 (stereo partly drawn) | x | x | -2.1 | x | x | 2.8
O=C(CCSc1ccc(Cl)cc1)N1CCOCC1 | 1.2 | 5.9 | -2.3 | -0.1 | 0.1 | 5.0
COc1cccc(NC(=O)CN(C)C(=O)c2cc3c(s2)CCCC3)c1 | -0.6 | 3.2 | 0.9 | x | -5.5 | 15.9
O=[N+]([O-])c1ccc(C2CCCC/C2=N/OCc2ccccc2F)c([N+](=O)[O-])c1 (stereo not drawn) | -1.4 | 7.7 | -3.3 | 1.5 | 1.7 | x
Cc1ccccc1C1=C/C(=C(\SS/C(C(=O)c2ccc(OCC(=O)O)c(Cl)c2Cl)=C2\C=C(c3ccccc3C)SS2)C(=O)c2ccc(OCC(=O)O)c(Cl)c2Cl)SS1 | x | x | 73.3* | x | x | x
SMILES | UGM FP inh | Mtb bLac sens | FadD28 binding | RecA intein inh | Rv3671c protease | Mtb hypoxia rep
O=C(CCCOc1ccc(Cl)cc1Cl)Nc1cc(S(=O)(=O)N2CCOCC2)ccc1N1CCOCC1 | x | x | -0.4 | x | x | -0.7
O=C(Nc1c(-c2ccc3c(c2)OCO3)[nH][nH]c1=O)c1ccc2c(c1)OCO2 | x | x | -2.3 | x | x | x
COc1ccc(CCNc2oc(-c3ccc(OC)c(OC)c3)nc2C#N)cc1 | -0.8 | -5.2 | 12.3* | 2.7 | 0.0 | 16.4
Brc1ccc(OCc2nnc3n2CCC3)cc1 | -1.6 | 81.2 | -0.9 | 1.0 | -5.1 | 35.5*
COc1ccccc1NC(=O)c1cc(-c2cc(OC)c(OC)c(OC)c2)nc2ccccc12 | -1.8 | 2.6 | -1.4 | -1.4 | -26.7 | 2.1
CC(C)Nc1nc(Cl)nc(N(C#N)CN2C(=O)c3ccccc3S2(=O)=O)n1 | -0.2 | 0.8 | -0.7 | 23.3 | -13.8 | 7.8
Cc1ncc(C(O)c2ccc(N(C)C)cc2)n1Cc1ccccc1 (stereo not drawn) | x | x | -0.6 | x | x | x
S=c1[nH]nc(C2CCCCC2)n1/N=C/c1cccc(Br)c1 | 0.5 | -0.5 | -2.8 | -1.4 | -2.7 | x
Cc1ccc([N+](=O)[O-])cc1S(=O)(=O)N(C(=O)c1ccncc1)c1ccc2oc3c(c2c1)CCCC3 | -0.5 | 1.4 | -2.1 | 42.6* | -25.6 | -0.8
COc1cc(/C=C2\CC/C(=C\c3cc(OC)c(O)c(OC)c3)C2=O)cc(OC)c1O | 17.3* | 12.8 | u | x | -29.0 | -3.1
Cc1cc[n+](CC[n+]2ccc(C)cc2)cc1 | 0.6 | -1.6 | -1.9 | 0.5 | -8.1 | 3.3
Clc1ccc(CN2C3=NCCN3c3ccccc32)cc1 | -2.3 | 6.2 | -2.3 | -0.5 | -3.0 | x
O=C(CCCN1C(=O)/C(=C/c2ccco2)SC1=S)Nc1cccc(C(=O)O)c1 | 0.2 | 2.3 | 17.9* | 9.1 | -0.2 | 17.6
N[C@@H](Cc1cc(I)c(O)c(I)c1)C(=O)O | 0.9 | -7.3 | 10.0* | -2.9 | -6.5 | x
O=c1c(Cl)c(Cl)cnn1Cc1ccc(F)cc1 | -0.4 | 97.4 | -2.4 | 35.3* | 4.4 | x
O=C(/C=C/c1ccc(S(=O)(=O)N2CCOCC2)cc1)NC(=S)Nc1ccc(N2CCOCC2)cc1 | -1.4 | -0.9 | -2.4 | -2.4 | 10.2 | -4.5
CCOc1cc(/C=N/NC(=O)CSc2cccc3cccnc23)ccc1O | -1.8 | -3.4 | 0.3 | -12.3 | 10.2 | x
O=c1c2c([nH]n1-c1ccccc1)CCSC2 | -1.0 | -2.0 | 0.5 | 62.9* | 4.3 | -12.5
COc1ccc(C2CC(c3cccs3)=NN2C(=O)c2ccccc2)cc1OC (stereo not drawn) | -2.1 | -5.7 | -1.7 | 1.0 | -5.1 | 10.7
COCCNc1nc2cc(-c3ccc(F)cc3)sc2c(=O)n1C | x | x | -0.3 | x | x | x
Oc1ccc(/C(Cc2ccc3ccccc3n2)=N\Nc2ccccc2)c(O)c1 | 2.4 | -2.1 | -1.6 | 47.3* | -6.2 | x
CC1CCCC(C)N1C(=C(Cl)Cl)C(=C1SCCS1)[N+](=O)[O-] (stereo not drawn) | 1.4 | 0.1 | 16.3* | x | 8.9 | 9.3
Cc1cc(F)ccc1S(=O)(=O)N(C(=O)c1ccncc1)c1ccc(OC(=O)c2ccncc2)cc1 | -0.5 | -6.0 | -3.3 | 30.5* | 1.4 | 20.2

High-throughput results: PubChem, several laboratories
